PubChem BioAssay (NCI)
About 83,000 compounds went through this panel and 20% of them were active in at least one assay; those are over-represented in the sample as a whole.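 Step 1: grow cells in 96-well plates. Step 2: add test compound at a single concentration. Step 3: incubate 48 h. Step 4: record percent growth.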 A number with no mark means an inactive call. Active and inactive are the calls of the source. Rule for the calls: active = growth percent below 10; inactive = the rest.

What was measured:
Test in all cases: NCI-60 one-dose screen, 48 h (100 = growth as untreated, 0 = no growth, -100 = all killed)
Settings in all cases: 10 µM unless noted
HCT-15 colon = tested on: HCT-15 colon
HT29 colon = tested on: HT29 colon
SNB-75 CNS = tested on: SNB-75 CNS
SNB-19 CNS = tested on: SNB-19 CNS
U251 CNS = tested on: U251 CNS
PC-3 prostate = tested on: PC-3 prostate
SK-MEL-5 melanoma = tested on: SK-MEL-5 melanoma
UACC-62 melanoma = tested on: UACC-62 melanoma
LOX IMVI melanoma = tested on: LOX IMVI melanoma
SK-MEL-28 melanoma = tested on: SK-MEL-28 melanoma

Row | SMILES | growth (HCT-15 colon) | growth (HT29 colon) | growth (SNB-75 CNS) | growth (SNB-19 CNS) | growth (U251 CNS) | growth (PC-3 prostate) | growth (SK-MEL-5 melanoma) | growth (UACC-62 melanoma) | growth (LOX IMVI melanoma) | growth (SK-MEL-28 melanoma)
1 | Cc1nccc2c3ccc(OCc4cn(-c5ccccc5)nn4)cc3n(CCCc3ccccc3)c12 | 56.9% | 38.5% | 73.8% | 79.3% | 76.8% | 65.1% | 80.4% | 83.3% | 81.3% | 99%
2 | COCCOC(=O)COc1ccc(OC)cc1 | 98.1% | 114% | 91.8% | 97.4% | 102% | 96.8% | 93.8% | 96.2% | 102% | 109%
3 | CSc1cccc(NC(=O)Nc2nc3c(C)cccc3s2)c1 | 97.9% | 99.5% | 76.7% | 98.2% | 98.9% | 95.7% | 95.6% | 78.3% | 97.5% | 112%
4 | CCCCCCCCCCCCCC1=NCC[N+]1(CCO)Cc1ccccc1 (stereo not given) | -89.4% (active) | -89.3% (active) | 66% | -82.1% (active) | -88.7% (active) | -88.4% (active) | -73.6% (active) | -87.4% (active) | -92% (active) | -90.7% (active)
5 | O=C1NC(c2ccc(F)cc2)N=C2C(c3ccccc3)=NOC12 (stereo not given) | 103% | 98.7% | 101% | 103% | 101% | 104% | 105% | 102% | 108% | 115%
6 | N#C/C(=C/c1ccc(O)c([N+](=O)[O-])c1)c1nc(-c2ccc([N+](=O)[O-])cc2)cs1 | 24.7% | 52.7% | 80.5% | 34.5% | 22.1% | 29.9% | 5.51% (active) | -17.2% (active) | 38.2% | 35.5%
7 | O=C(C[n+]1cccc2cc(Cl)ccc21)c1ccc2c(c1)CCCC2 | 95.5% | 5.56% (active) | 19.8% | 23.2% | -28.9% (active) | 16.1% | -29% (active) | 17.3% | 11.9% | 19.8%
8 | Cc1cc(C)n(-c2nc(-c3cccs3)c(C#N)c(=O)[nH]2)n1 | 71.1% | 100% | 89.2% | 96.3% | 90.8% | 94.2% | 102% | 94.8% | 84.7% | 99.8%
9 | O=C1NN(c2ccccc2)C(c2ccc3c(c2)OCO3)N2CCC[C@@H]12 (stereo not given in full) | 102% | 85.8% | 93.6% | 103% | 95.1% | 90.7% | 106% | 92% | 91.9% | 111%
10 | COc1ccc(C(=O)c2cc(OC)c(OC)c(OC)c2)cc1OC(=O)CCl | 17% | 21.6% | 60.8% | 31.3% | -16.9% (active) | 17% | -34% (active) | 45.2% | 19% | 60.8%
11 | NCCN1CCNCC1 | 100% | 98.4% | 92.2% | 95.9% | 102% | 92% | 109% | 98.1% | 101% | 109%
12 | Nc1ccc2c(c1)C(=O)C(=O)c1c-2nc2ccccn12 | -29.8% (active) | 76.1% | 37.5% | 9.2% (active) | 9.14% (active) | 24% | -99.8% (active) | -85.3% (active) | -12.7% (active) | -28.9% (active)
13 | CN(C)[C@@H]1C(=O)C(C(N)=O)=C(O)[C@@]2(O)C(=O)C3=C(O)c4c(O)cc(CN5CCc6ccccc6C5)c(Cl)c4C[C@H]3C[C@@H]12 | -75.1% (active) | -84.6% (active) | -79.1% (active) | -82.2% (active) | -95.7% (active) | -85.5% (active) | -94.2% (active) | -89.5% (active) | -87.2% (active) | -86.6% (active)
14 | Cc1ccc(C(=O)O)o1 | 112% | 92.4% | 90.7% | 112% | 98.3% | 90.2% | 102% | 107% | 100% | 108%
15 | CC(=O)c1cnc(-c2ccccc2)nc1CBr | 63.5% | 43.5% | 73.4% | 81% | 79.5% | 73% | 91.6% | 84.3% | -39.9% (active) | 104%
16 | C=C1C(=O)O[C@H]2[C@H]1CC/C(COC(=O)n1ccnc1)=C\CC[C@@]1(C)O[C@@H]21 | 83.5% | 100% | 92.8% | 99% | 99.1% | 90.1% | 98.5% | 91.6% | 90.4% | 102%
17 | CCOC(=O)NCCc1nc2c([nH]1)c(=O)n(C)c(=O)n2C | 97.6% | 98.5% | 91% | 107% | 108% | 91% | 102% | 100% | 94.9% | 102%
18 | Cc1c(Cl)cccc1NC(=O)c1sc2nc3c(cc2c1N)CCCCCC3 | 24.1% | -10.3% (active) | -6.81% (active) | 29.1% | 15.7% | 32.9% | 28.7% | 32% | 40.8% | 58.7%
19 | C#Cc1ccccc1NC(=O)c1sc2nc3c(cc2c1N)CCCCC3 | 97.6% | 81.3% | 90.4% | 109% | 99% | 97.7% | 97.2% | 95.2% | 95.8% | 111%
20 | CCOC(=O)/C=C1\SC(=Nc2ccc(C#N)cc2)N(CCN2C(=O)/C(=C/C(=O)OCC)SC2=Nc2ccc(C#N)cc2)C1=O | 2.58% (active) | 15.7% | 53.6% | 28.2% | -7.96% (active) | 39.6% | 58.8% | 33.6% | 0.0355% (active) | 97%
21 | COc1cc(NC(=O)c2cc(O)c(C/C=C(\C)CCC=C(C)C)c(O)c2)cc2c1O[C@]1(C)CC[C@@H](O)C(C)(C)[C@H]1C2 | 10.4% | 2.06% (active) | 0.372% (active) | 8.74% (active) | 0.579% (active) | 13.1% | -68.2% (active) | -4.89% (active) | -65.8% (active) | 8.85% (active)
22 | COc1ccc(C(C)c2cc(OC)c(OC)c(OC)c2)cc1 (stereo not given) | 18% | 4.2% (active) | 38.2% | 34.1% | 18% | 24.5% | -31.5% (active) | 28.1% | 26.1% | 61.1%
23 | CN(C)CSc1nc2ccccc2s1 | 97.9% | 95% | 75.2% | 110% | 103% | 74.8% | 96.9% | 95.9% | 90% | 108%
24 | N#Cc1c(-c2ccc(F)cc2)nc(N=Nc2c(O)[nH]c3ccc(Cl)cc23)nc1N1CCOCC1 | 71.7% | 37.9% | -6.94% (active) | 39.8% | 15.8% | 61% | 29.6% | 35.1% | 24.5% | 46.8%
25 | COc1ccc2[nH]c(=O)c(/C=C/C(=O)c3ccccc3OC)cc2c1 | 11.3% | 7.17% (active) | -11.5% (active) | 17% | 5.14% (active) | 22.1% | 25.2% | 25.7% | 10.2% | 50.5%
26 | COc1cc(C(=O)N2CCN(c3ccccc3OC)CC2)c(NC(=O)c2cnccn2)cc1OCc1ccccc1 | 81.9% | 106% | 102% | 85.9% | 83.2% | 70.9% | 78.4% | 73.3% | 75.5% | 132%
